Potency data for 24 compounds are collected here from PubChem BioAssay (NCATS).

Results filed as inconclusive are left out. Entries that show only a call come without a potency. Active and inactive are the calls of the source. Calls come from the whole dose curve; as a rule, active = well fitted cell-killing curve with a large enough effect; inconclusive = small, poorly fitted or top-dose-only effect, or effect the other way; inactive = no such curve, though single readings can be large or run the other way.
Potency is the fitted concentration of half-maximal effect.

This experiment is described as follows: Quantitative High-Throughput drug screen in 47 multiple myeloma cell lines against the NCATS MIPE library collection: OCIMY1_PLB cell viability assay (AID 1918979). Note: nearly all actives have a fitted effect of over 35% in size. Conditions: OCI-MY1 myeloma viability, CellTiter-Glo ATP, 48 h; series mostly up to 45.8 µM. The source says: PI: Beverly A. Mock Ph.D.
Laboratory of Cancer Biology and Genetics,
Center for Cancer Research, National Cancer Institute,
National Institute of Health, Bethesda, Maryland
Drug resistance and disease progression are common in multiple myeloma (MM) patients, underscoring the need for new therapeutic combinations. […] We hypothesized that effective combinations would reduce MYC expression and enhance p16 activity. […] These preclinical data identify potentially useful drug combinations for evaluation in drug-resistant MM and reveal potential mechanisms of combined drug sensitivity.
Described herein is the primary MIPE qHTS used to cherrypick compounds. Validated compounds were then further tested for potential synergistic activiy.
[1] Peat TJ, Gaikwad SM, Dubois W, Gyabaah-Kessie N, Zhang S, Gorjifard S, Phyo Z, Andres M, Hughitt VK, Simpson RM, Miller MA, Girvin AT, Taylor A, Williams D, D'Antonio N, Zhang Y, Rajagopalan A, Flietner E, Wilson K, Zhang X, Shinn P, Klumpp-Thomas C, McKnight C, Itkin Z, Chen L, Kazandijian D, Zhang J, Michalowski AM, Simmons JK, Keats J, Thomas CJ, Mock BA. Drug combinations identified by high-throughput screening promote cell cycle transition and upregulate Smad pathways in myeloma. Cancer Lett. 2023 Aug 1;568:216284. doi: 10.1016/j.canlet.2023.216284. Epub 2023 Jun 24. PMID: 37356470; PMCID: PMC10408729.
SEQUENCE No. (e.g., 1, 2, 3, etc.); […] (e.g., Cells, Incubation, Reagent, etc.); VALUE and DESCRIPTION.
1; Cells; 5 uL; white, solid bottom 1536-well Greiner assay plate.
2; Compounds; 23 nL; Kalypsis pin tool (Wako USA) equipped with a 1536-well pin head to transfer to the assay plates.
3; Incubation; 48 hours; 37C incubation.
4; Reagent;5uL; CellTiter Glo (Promega).
5; Detector; 425V; Luminescence; Viewlux PerkinElmer.
NOTES (numbers refer to Sequence numbers above)
1. The cell-based screening methods employed in this study were like those previously published. Briefly, the corresponding myeloma cell lines were screened in 1,536-well plates with 500 cells, 5-uL per well for inhibition of cell viability (assessed by measuring ATP levels with CellTiterGlo).
2. NCATS MIPE 4.0 library of approved and investigational drugs were added using the Kalypsis pin tool. Wells treated with DMSO only for 100% viability and media only for 0% viability were used as controls.
3. The assay plates were covered and incubated for 48 hours in a 37C, 5% CO2 incubator with controlled humidity.
4. After 48 hours, CellTilter-GloTM luminescent substrate mix (Promega) reagent was added to the assay plate and plates we incubated for 5 min at room temperature.
5. Signal was measured as median relative luminescence units on a ViewLux (PerkinElmer) multiplate reader.
[1] Heske CM, Davis MI, Baumgart JT, Wilson K, Gormally MV, Chen L, Zhang X, Ceribelli M, Duveau DY, Guha R, Ferrer M, Arnaldez FI, Ji J, Tran HL, Zhang Y, Mendoza A, Helman LJ, Thomas CJ. Matrix Screen Identifies Synergistic Combination of PARP Inhibitors and Nicotinamide Phosphoribosyltransferase (NAMPT) Inhibitors in Ewing Sarcoma. Clin Cancer Res. 2017 Dec 1;23(23):7301-7311. doi: 10.1158/1078-0432.CCR-17-1121. Epub 2017 Sep 12. PMID: 28899971; PMCID: PMC6636827.
Turning to `CNC(=O)c1ccc(N2C(=S)N(c3ccc(C#N)c(C(F)(F)F)c3)C(=O)C23CCC3)cc1F`, the Potency entry is “inactive”. As for `C[C@@H]1O[C@@H](O[C@H]2C[C@@H](O)[C@]3(CO)[C@H]4[C@H](O)C[C@]5(C)[C@@H](C6=CC(=O)OC6)CC[C@]5(O)[C@@H]4CC[C@]3(O)C2)[C@H](O)[C@H](O)[C@H]1O`, the Potency was 0.0209 µM (active). On to `C#CCN(C)[C@H](C)Cc1ccccc1`, for which the Potency entry is “inactive”.

Take `CC(C)CC(N(C)C)C1(c2ccc(Cl)cc2)CCC1` (centres undefined): the Potency result was “inactive”.

Take `COc1ccc(C(CN(C)C)C2(O)CCCCC2)cc1` (centres undefined): the Potency entry is “inactive”. As to `Fc1ccc(C(OCCN2CCN(CCCc3ccccc3)CC2)c2ccc(F)cc2)cc1`, the Potency is 26.4 µM (active).

Regarding `CN1CCN(C(=O)O[C@H]2c3nccnc3C(=O)N2c2ccc(Cl)cn2)CC1`, the Potency entry is “inactive”. With `O=C1CC[C@@]2(O)[C@H]3Cc4ccc(O)c5c4[C@@]2(CCN3CC2CC2)[C@H]1O5`, the Potency entry was “inactive”.

On to `COC1(CS(=O)c2ccccc2)CCN(CCc2c[nH]c3ccc(F)cc23)CC1` (centres undefined), for which the Potency result is “inactive”. The same measure for `N[C@@H](Cc1ccc(N(CCCl)CCCl)cc1)C(=O)O`: 16.6 µM (active); for `CNCC(O)c1ccc(O)cc1` (centres undefined): “inactive”. Turning to `COc1ccc2c(c1OC)CN1CCc3cc4c(cc3C1C2)OCO4` (centres undefined), the Potency result is “inactive”. The entry for `Cc1cc(SCc2sc(-c3ccc(C(F)(F)F)c(F)c3)nc2C)ccc1OCC(=O)O` is “inactive”. With `C[C@@H]1[C@@H](CC(C[C@H]2O[C@@H]3O[C@]4(C)CC[C@@H]5[C@H](C)CC[C@@H]([C@H]2C)[C@@]35OO4)C[S+](=O)([O-])c2ccc(COC(=O)N(C)C)cc2)O[C@@H]2O[C@]3(C)CC[C@H]4[C@H](C)CC[C@@H]1[C@@]24OO3` (some centres undefined), the Potency was 0.187 µM (active).

For the compound `COc1ccc(C(=O)c2c(C)n(CCN3CCOCC3)c3ccccc23)cc1`, the Potency entry is “inactive”. Take `CC1=C2C[C@@H]3[C@@H](CC=C4C[C@@H](O)CC[C@@]43C)[C@@H]2CC[C@]12O[C@H]1C[C@H](C)CN[C@H]1[C@H]2C`: the Potency entry is “inactive”.

For the compound `Cn1cc(C2=C(c3cn(C4CCN(Cc5ccccn5)CC4)c4ccccc34)C(=O)NC2=O)c2ccccc21`, the Potency entry was “inactive”.

Take `O=c1[nH]c2ccccc2n1CCCN1CCC(n2c(=O)[nH]c3cc(Cl)ccc32)CC1`: the Potency result is “inactive”. On to `CNC(=O)N1N=C(c2ccc(N)cc2)c2cc3c(cc2CC1C)OCO3` (centres undefined), for which the Potency entry is “inactive”. Regarding `COC[C@@H](NC(C)=O)C(=O)NCc1ccccc1`, the Potency entry was “inactive”. On to `Cc1cccc(C)c1NC(=O)CN1CCCC1=O`, for which the Potency entry is “inactive”. Turning to `CN(C)CCc1ccc(O)cc1`, the Potency entry was “inactive”. For the compound `O=C(O)C(=O)c1cn(Cc2ccccc2)c2ccc(-c3ccc(OC(F)(F)F)cc3)cc12`, the Potency entry was “inactive”.

Regarding `CCCC(C)(COC(N)=O)COC(=O)NC(C)C` (centres undefined), the Potency result was “inactive”.
